How the values were obtained:
Experiment in all cases: DAPPL (digital affinity profiling via proximity ligation, sequencing); 10 mM Tris-HCl pH 7.5, 50 mM NaCl, 1 mM DTT, 4% glycerol, room temperature, 30 min; GST-TFs on glutathione beads, 16-mer random dsDNA library, 0.1% formaldehyde crosslink after washing; high values mean tight binding
[1] = target: T1, FLI1 (Homo sapiens, UniProt Q01543 1-452); conditions: protein: recombinant; tags: N-terminal GST; dsDNA, one strand shown
T1 sequence: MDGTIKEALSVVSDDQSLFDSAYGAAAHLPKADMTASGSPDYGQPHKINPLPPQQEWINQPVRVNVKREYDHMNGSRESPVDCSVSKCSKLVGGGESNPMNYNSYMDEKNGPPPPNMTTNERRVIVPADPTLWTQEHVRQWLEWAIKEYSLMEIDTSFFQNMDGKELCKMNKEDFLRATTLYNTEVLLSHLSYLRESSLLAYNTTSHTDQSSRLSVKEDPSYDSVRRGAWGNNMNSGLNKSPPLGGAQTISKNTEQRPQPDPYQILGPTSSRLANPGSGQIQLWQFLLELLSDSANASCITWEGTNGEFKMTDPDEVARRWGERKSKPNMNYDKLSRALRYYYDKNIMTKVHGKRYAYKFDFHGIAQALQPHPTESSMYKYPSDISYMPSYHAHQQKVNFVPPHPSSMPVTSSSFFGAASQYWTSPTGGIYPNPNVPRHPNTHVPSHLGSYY
Outline: (§1)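 Yeast served to express human transcription factors as GST fusions, which were then captured on glutathione beads and labelled with DNA barcodes. Pooled with a tag-only sample, they were incubated with 200 nmole of a 16-mer random double-stranded DNA library for 30 min at room temperature in Tris/NaCl/DTT/glycerol buffer, washed, crosslinked with 0.1% formaldehyde, ligated by proximity, amplified by PCR and sequenced. Dividing each hexamer's read frequency for a factor by its frequency for the tag-only sample gives the binding signal.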

[2] = target: T2, ELK1 (Homo sapiens, UniProt P19419 1-428); conditions: protein: recombinant; tags: N-terminal GST; dsDNA, one strand shown
T2 sequence: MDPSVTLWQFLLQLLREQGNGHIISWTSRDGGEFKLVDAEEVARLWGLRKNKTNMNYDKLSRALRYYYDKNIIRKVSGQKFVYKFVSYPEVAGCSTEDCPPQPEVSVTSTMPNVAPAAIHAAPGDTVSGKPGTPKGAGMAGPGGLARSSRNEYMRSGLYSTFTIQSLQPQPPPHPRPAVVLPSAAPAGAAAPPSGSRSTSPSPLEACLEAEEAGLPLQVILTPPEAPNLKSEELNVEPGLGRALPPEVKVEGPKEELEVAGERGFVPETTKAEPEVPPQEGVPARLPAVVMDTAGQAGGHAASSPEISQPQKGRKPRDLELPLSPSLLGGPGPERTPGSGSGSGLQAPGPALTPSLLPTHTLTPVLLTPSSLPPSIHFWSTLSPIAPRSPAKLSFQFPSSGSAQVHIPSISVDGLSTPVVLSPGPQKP
Outline: as §1

[3] = target: T3, GABPA (Homo sapiens, UniProt Q06546 1-454); conditions: protein: recombinant; tags: N-terminal GST; dsDNA, one strand shown
T3 sequence: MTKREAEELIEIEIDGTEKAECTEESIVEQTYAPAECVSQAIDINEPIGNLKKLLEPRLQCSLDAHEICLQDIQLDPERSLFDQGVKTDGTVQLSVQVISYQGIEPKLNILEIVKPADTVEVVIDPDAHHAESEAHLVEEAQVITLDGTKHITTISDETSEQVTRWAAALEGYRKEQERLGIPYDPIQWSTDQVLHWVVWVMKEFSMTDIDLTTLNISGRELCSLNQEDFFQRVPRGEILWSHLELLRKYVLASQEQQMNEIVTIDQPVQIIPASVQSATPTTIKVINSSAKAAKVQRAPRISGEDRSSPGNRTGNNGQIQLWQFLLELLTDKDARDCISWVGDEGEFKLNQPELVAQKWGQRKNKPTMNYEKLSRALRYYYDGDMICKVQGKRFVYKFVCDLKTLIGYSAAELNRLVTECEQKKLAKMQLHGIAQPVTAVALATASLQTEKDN
Outline: as §1

[4] = target: T4, ERG (Homo sapiens, UniProt P11308 1-479); conditions: protein: recombinant; tags: N-terminal GST; dsDNA, one strand shown
T4 sequence: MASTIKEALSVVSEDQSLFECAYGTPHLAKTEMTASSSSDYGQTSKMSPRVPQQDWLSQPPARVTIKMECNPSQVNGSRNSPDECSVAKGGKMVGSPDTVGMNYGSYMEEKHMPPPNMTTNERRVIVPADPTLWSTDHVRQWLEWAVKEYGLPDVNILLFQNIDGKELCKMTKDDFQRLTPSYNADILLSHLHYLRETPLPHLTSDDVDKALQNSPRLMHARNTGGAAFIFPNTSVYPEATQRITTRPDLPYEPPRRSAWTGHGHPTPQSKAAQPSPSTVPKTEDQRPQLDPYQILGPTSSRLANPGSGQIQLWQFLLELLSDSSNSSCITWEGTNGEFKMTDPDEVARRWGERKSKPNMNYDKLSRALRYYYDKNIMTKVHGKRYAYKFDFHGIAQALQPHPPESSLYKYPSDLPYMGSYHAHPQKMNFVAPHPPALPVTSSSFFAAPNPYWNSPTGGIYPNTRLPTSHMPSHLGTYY
Outline: as §1

[5] = target: ELF1 (Homo sapiens, UniProt P32519 1-619); conditions: protein: recombinant; tags: N-terminal GST; dsDNA, one strand shown
ELF1, sequence (P32519 whole entry): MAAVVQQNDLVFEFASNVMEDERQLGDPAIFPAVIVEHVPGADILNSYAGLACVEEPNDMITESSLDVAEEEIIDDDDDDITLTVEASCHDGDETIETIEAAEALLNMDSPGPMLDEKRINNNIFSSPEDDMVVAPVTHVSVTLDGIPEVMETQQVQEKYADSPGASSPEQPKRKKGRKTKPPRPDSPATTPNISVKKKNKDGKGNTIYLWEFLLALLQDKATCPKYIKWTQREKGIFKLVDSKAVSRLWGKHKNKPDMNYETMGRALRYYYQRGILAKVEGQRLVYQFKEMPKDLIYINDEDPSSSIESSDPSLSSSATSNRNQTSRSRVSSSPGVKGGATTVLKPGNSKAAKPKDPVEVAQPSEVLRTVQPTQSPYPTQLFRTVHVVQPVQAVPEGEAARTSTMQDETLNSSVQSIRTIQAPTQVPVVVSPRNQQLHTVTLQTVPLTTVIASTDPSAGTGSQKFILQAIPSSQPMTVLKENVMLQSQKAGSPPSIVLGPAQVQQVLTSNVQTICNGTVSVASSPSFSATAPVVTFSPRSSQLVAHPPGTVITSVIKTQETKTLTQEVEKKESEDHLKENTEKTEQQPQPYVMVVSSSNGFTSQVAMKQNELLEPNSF
Outline: as §1

[6] = target: T5, EHF (Homo sapiens, UniProt Q9NZC4 1-300); conditions: protein: recombinant; tags: N-terminal GST; dsDNA, one strand shown
T5 sequence: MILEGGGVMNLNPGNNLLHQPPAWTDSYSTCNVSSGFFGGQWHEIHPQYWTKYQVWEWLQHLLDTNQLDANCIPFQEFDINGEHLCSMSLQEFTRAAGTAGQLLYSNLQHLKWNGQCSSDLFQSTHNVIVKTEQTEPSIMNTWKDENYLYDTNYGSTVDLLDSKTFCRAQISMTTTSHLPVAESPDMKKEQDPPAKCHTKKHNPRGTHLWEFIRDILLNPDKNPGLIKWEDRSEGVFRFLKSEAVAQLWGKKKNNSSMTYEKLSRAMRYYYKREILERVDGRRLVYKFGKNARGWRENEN
Outline: as §1

[7] = target: SPI1 (Homo sapiens, UniProt P17947 1-270); conditions: protein: recombinant; tags: N-terminal GST; dsDNA, one strand shown
Outline: as §1

[8] = target: SPIB (Homo sapiens, UniProt Q01892 1-262); conditions: protein: recombinant; tags: N-terminal GST; dsDNA, one strand shown
SPIB, sequence (Q01892 whole entry): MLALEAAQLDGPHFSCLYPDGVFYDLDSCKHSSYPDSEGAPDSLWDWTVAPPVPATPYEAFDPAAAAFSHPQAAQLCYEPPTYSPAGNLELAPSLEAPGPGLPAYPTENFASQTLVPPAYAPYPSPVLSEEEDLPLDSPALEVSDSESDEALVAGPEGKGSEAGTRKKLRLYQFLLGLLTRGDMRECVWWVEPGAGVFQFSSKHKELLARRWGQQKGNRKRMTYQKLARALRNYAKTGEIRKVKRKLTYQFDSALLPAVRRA
Outline: as §1

[9] = target: T6, ELK3 (Homo sapiens, UniProt P41970 1-407); conditions: protein: recombinant; tags: N-terminal GST; dsDNA, one strand shown
T6 sequence: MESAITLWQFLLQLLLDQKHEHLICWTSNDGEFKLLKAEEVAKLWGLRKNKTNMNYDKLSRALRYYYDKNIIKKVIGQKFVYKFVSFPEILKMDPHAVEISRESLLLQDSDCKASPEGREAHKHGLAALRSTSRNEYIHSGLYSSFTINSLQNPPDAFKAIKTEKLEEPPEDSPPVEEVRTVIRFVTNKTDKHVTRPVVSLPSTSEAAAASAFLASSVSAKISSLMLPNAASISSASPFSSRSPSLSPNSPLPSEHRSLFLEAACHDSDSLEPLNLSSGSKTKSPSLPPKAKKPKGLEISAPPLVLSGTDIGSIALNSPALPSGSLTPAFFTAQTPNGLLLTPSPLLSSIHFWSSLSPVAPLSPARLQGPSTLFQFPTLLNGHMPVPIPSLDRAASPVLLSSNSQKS
Outline: as §1

[10] = target: T7, FEV (Homo sapiens, UniProt Q99581 1-238); conditions: protein: recombinant; tags: N-terminal GST; dsDNA, one strand shown
T7 sequence: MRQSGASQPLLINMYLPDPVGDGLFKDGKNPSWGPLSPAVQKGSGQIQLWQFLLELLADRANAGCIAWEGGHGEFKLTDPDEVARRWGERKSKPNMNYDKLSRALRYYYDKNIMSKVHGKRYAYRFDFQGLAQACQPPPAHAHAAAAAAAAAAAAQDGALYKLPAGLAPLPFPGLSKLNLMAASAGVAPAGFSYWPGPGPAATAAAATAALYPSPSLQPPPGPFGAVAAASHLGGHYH
Outline: as §1

[11] = target: ETV5 (Homo sapiens, UniProt P41161 1-510); conditions: protein: recombinant; tags: N-terminal GST; dsDNA, one strand shown
ETV5, sequence (P41161 whole entry): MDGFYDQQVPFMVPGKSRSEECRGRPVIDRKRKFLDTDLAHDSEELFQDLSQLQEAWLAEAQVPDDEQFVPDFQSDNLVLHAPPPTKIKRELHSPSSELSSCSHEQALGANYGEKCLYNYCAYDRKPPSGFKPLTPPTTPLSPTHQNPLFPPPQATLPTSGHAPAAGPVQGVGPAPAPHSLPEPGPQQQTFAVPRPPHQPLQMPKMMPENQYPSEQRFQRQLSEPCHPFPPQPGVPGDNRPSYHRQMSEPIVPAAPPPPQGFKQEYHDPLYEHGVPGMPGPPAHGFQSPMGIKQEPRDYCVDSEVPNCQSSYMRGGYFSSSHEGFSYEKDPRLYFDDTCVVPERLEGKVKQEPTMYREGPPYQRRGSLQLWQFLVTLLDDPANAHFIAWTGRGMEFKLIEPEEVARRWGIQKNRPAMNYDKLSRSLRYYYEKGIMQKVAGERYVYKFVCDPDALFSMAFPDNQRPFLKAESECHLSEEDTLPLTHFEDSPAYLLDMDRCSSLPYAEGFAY
Outline: as §1

[12] = target: HSF1 (Homo sapiens, UniProt Q00613 1-529); conditions: protein: recombinant; tags: N-terminal GST; chain copies: 3; dsDNA, one strand shown
HSF1, sequence (Q00613 whole entry): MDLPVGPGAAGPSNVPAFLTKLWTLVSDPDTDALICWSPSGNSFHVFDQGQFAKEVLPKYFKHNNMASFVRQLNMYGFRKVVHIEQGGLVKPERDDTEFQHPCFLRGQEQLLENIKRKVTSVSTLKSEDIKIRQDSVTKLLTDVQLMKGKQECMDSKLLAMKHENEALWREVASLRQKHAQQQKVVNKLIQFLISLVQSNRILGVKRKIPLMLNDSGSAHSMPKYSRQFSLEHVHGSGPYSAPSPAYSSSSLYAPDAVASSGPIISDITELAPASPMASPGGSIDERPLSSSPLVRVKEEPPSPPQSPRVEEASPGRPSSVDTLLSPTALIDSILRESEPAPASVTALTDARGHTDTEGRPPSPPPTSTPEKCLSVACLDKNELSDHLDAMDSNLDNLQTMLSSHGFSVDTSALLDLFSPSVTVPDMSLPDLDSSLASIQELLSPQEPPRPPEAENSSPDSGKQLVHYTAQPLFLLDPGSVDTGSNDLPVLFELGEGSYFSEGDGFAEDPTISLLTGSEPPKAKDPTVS
Outline: as §1

[13] = target: T8, SPIC (Homo sapiens, UniProt Q8N5J4 1-248); conditions: protein: recombinant; tags: N-terminal GST; dsDNA, one strand shown
T8 sequence: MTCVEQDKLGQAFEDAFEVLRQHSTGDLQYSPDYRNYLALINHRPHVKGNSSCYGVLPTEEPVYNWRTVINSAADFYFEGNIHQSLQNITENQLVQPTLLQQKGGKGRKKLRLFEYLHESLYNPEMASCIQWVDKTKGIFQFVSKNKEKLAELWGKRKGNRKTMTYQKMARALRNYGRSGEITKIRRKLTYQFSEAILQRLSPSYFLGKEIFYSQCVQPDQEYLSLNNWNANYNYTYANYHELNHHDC
Outline: as §1

[14] = target: ELF4 (Homo sapiens, UniProt Q99607 1-663); conditions: protein: recombinant; tags: N-terminal GST; dsDNA, one strand shown
ELF4, sequence (Q99607 whole entry): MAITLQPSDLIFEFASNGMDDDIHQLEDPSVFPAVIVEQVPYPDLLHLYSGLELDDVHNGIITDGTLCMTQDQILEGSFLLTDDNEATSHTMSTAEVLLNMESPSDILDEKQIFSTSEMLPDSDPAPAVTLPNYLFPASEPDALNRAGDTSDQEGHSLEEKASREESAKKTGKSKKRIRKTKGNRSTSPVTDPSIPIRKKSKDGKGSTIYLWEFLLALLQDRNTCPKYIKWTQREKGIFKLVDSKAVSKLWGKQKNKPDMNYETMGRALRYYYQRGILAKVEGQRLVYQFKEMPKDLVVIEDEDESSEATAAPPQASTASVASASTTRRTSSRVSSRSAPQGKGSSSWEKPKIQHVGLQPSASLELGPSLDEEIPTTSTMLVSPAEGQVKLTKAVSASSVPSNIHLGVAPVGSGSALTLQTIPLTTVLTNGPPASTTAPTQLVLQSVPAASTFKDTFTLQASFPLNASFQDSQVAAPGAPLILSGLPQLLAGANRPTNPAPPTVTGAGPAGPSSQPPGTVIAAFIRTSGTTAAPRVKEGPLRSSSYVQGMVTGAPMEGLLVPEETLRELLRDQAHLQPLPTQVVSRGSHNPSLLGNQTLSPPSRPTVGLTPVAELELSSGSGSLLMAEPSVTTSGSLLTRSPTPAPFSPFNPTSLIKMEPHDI
Outline: as §1

[15] = target: T9, ELK4 (Homo sapiens, UniProt P28324-2 1-405); conditions: protein: recombinant; tags: N-terminal GST; dsDNA, one strand shown
T9 sequence: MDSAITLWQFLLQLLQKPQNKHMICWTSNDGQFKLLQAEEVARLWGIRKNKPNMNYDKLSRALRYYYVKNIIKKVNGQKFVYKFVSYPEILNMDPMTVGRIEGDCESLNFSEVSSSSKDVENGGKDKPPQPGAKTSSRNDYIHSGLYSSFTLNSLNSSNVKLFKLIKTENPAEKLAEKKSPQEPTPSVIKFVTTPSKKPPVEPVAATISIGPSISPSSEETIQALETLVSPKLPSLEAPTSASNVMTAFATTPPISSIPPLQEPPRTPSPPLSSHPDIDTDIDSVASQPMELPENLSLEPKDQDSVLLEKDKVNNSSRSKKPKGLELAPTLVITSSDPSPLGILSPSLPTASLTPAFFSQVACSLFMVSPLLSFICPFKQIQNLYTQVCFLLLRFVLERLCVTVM
Outline: as §1

[16] = target: T10, ETV2 (Homo sapiens, UniProt O00321 1-342); conditions: protein: recombinant; tags: N-terminal GST; dsDNA, one strand shown
T10 sequence: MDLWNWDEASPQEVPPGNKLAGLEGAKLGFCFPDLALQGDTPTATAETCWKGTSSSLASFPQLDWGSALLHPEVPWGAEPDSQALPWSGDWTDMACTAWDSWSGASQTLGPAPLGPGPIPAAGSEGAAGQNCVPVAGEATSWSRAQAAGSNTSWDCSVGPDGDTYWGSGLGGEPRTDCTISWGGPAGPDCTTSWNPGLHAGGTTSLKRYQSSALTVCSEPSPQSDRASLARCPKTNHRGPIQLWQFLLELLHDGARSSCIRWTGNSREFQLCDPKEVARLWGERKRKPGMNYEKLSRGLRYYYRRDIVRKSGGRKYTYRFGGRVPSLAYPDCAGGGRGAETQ
Outline: as §1

[17] = target: T11, ELF3 (Homo sapiens, UniProt P78545 1-371); conditions: protein: recombinant; tags: N-terminal GST; dsDNA, one strand shown
T11 sequence: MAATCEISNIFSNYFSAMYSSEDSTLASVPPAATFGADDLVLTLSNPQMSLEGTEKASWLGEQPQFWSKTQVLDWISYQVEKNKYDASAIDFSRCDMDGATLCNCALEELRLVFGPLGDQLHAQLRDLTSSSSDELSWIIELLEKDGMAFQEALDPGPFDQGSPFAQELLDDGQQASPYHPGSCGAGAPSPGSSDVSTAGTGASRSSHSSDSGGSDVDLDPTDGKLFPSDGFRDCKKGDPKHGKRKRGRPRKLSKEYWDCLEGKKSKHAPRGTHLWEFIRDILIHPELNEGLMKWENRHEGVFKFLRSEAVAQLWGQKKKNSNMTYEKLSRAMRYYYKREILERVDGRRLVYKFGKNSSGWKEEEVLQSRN
Outline: as §1

[18] = target: CRX (Homo sapiens, UniProt O43186 1-299); conditions: protein: recombinant; tags: N-terminal GST; dsDNA, one strand shown
CRX, sequence (O43186 whole entry): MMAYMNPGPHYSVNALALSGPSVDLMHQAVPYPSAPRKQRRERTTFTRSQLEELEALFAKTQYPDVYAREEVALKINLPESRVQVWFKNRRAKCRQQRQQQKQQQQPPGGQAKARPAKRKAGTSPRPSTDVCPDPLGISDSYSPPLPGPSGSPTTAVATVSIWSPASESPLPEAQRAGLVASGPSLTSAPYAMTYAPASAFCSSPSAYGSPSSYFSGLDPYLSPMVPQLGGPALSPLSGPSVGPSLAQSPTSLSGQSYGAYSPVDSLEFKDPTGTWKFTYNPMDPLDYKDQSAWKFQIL
Outline: as §1

[19] = target: ETV1 (Homo sapiens, UniProt P50549 1-477); conditions: protein: recombinant; tags: N-terminal GST; dsDNA, one strand shown
ETV1, sequence (P50549 whole entry): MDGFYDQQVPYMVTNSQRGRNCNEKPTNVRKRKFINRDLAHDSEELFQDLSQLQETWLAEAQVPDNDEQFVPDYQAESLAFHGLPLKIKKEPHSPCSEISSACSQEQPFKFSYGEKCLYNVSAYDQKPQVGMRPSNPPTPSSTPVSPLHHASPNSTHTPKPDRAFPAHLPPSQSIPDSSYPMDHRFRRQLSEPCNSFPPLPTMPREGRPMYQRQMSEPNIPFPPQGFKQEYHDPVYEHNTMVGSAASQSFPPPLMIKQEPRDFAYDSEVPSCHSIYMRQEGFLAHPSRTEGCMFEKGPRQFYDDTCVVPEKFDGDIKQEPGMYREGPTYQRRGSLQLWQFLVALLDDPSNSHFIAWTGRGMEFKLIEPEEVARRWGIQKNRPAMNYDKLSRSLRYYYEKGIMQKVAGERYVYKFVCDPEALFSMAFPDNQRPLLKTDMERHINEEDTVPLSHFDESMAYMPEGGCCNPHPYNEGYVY
Outline: as §1

For ACGTCC, the binding signal [1] was 1.59 fold enrichment (6-mer frequency, TF over GST control), the binding signal [2] was 1.58 fold enrichment (6-mer frequency, TF over GST control) and the binding signal [3] was 1.61 fold enrichment (6-mer frequency, TF over GST control). For the same sequence, the binding signal [4] was 1.67 fold enrichment (6-mer frequency, TF over GST control), the binding signal [5] was 1.55 fold enrichment (6-mer frequency, TF over GST control) and the binding signal [6] was 1.63 fold enrichment (6-mer frequency, TF over GST control). For the same sequence, the binding signal [7] was 1.49 fold enrichment (6-mer frequency, TF over GST control), the binding signal [8] was 1.72 fold enrichment (6-mer frequency, TF over GST control) and the binding signal [9] was 1.85 fold enrichment (6-mer frequency, TF over GST control). For the same sequence, the binding signal [10] was 1.81 fold enrichment (6-mer frequency, TF over GST control), the binding signal [11] was 1.65 fold enrichment (6-mer frequency, TF over GST control) and the binding signal [12] was 1.07 fold enrichment (6-mer frequency, TF over GST control). For the same sequence, the binding signal [13] was 1.59 fold enrichment (6-mer frequency, TF over GST control), the binding signal [14] was 1.54 fold enrichment (6-mer frequency, TF over GST control) and the binding signal [15] was 1.46 fold enrichment (6-mer frequency, TF over GST control). The binding signal [16] was 1.39 fold enrichment (6-mer frequency, TF over GST control), the binding signal [17] was 1.39 fold enrichment (6-mer frequency, TF over GST control) and the binding signal [18] was 1.01 fold enrichment (6-mer frequency, TF over GST control). For the same sequence, the binding signal [19] was 1.63 fold enrichment (6-mer frequency, TF over GST control).

Source: PMC7862700, “An all-to-all approach to the identification of sequence-specific readers for epigenetic DNA modifications on cytosine”
